The source made the active and inactive calls. The calls were made as follows: active = hit-call score of the fitted dose curve at least 0.9, where 1 is the maximum; inactive = score below 0.9.
The compounds below were run against Hypoxia-inducible factor 1-alpha (Homo sapiens) (UniProt Q16665) (assay: ATG_HIF1a_CIS: Attagene CIS-FACTORIAL HepG2 Assay for human Hypoxia Inducible Factor 1 (HIF1A) (AID 2282951)). Conditions: HepG2 Attagene cis-factorial HIF1a reporter transcription; actives raise or lower the signal.
Chain of Hypoxia-inducible factor 1-alpha (Homo sapiens) (Q16665 whole entry, looked up): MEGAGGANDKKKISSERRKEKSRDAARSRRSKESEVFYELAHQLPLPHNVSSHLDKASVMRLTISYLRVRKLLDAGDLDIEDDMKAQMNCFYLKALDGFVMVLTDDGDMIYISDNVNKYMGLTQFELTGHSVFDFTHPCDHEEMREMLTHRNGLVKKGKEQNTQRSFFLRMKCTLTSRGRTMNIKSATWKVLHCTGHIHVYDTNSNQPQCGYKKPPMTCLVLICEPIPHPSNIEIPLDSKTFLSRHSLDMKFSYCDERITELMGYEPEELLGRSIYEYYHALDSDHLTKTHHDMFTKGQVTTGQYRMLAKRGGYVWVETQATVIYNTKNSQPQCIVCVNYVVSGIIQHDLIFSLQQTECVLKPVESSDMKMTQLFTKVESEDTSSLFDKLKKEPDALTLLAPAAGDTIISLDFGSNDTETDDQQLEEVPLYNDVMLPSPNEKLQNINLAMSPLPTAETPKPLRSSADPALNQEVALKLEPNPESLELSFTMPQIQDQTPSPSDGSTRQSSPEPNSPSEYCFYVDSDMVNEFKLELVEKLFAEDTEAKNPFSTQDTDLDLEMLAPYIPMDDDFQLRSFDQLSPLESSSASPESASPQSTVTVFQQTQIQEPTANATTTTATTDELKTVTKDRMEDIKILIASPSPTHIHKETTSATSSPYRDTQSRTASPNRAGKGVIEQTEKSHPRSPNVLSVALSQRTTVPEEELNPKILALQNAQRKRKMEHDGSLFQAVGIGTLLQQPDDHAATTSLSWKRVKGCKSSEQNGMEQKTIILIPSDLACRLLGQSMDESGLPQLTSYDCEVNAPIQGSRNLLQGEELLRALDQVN
Method: ATG_CIS is a cell-based, multiplexed-readout assay that uses HepG2, a human liver cell line, with measurements taken at 24 hours after chemical dosing in a 24-well plate.ATG_HIF1a_CIS is one of 52 assay component(s) measured or calculated from the ATG_CIS assay. It is designed to make measurements of mRNA induction, a form of inducible reporter, as detected with fluorescence intensity signals by Reverse transcription polymerase chain reaction (RT-PCR) and Capillary electrophoresis technology.Data from the assay component ATG_HIF1a_CIS was analyzed into 1 assay endpoint. This assay endpoint, ATG_HIF1a_CIS, was analyzed with bidirectional fitting relative to DMSO as the negative control and baseline of activity. Using a type of inducible reporter, measures of mRNA for gain or loss-of-signal activity can be used to understand the reporter gene at the transcription factor-level as they relate to the gene HIF1A. Furthermore, this assay endpoint can be referred to as a primary readout, because this assay has produced multiple assay endpoints where this one serves a reporter gene function. To generalize the intended target to other relatable targets, this assay endpoint is annotated to the dna binding intended target family, where the subfamily is basic helix-loop-helix protein.
Human liver HepG2 cells are transiently transfected with multiple reporter transcription units (MRTUs) in 6-well plates using FuGene 6 reagent (Roche; 3 ml FuGene/1 mg DNA). The MRTU constructs are regulated by a cis-regulating element (promoter). […] A major difference between the CIS and TRANS system is that in CIS activities of endogenous TFs are measured, whereas the TRANS assay evaluates changes in activities of exogenous, chimeric NR-Gal4 proteins. […] At the end of 24 hour incubation, total RNA was isolated using TriZol reagent (Invitrogen). The isolated RNA is then reverse-transcribed using oligo(dT) primer and Mo-MLV reverse transcriptase (Invitrogen) with DNAse I (Ambion) treatment for 30 min. The one-tenth of the produced cDNA was amplified by PCR using Taq DNA polymerase (Invitrogen) and two reporter sequence-specific primers. The PCR products were fluorescently labeled by primer extension with 6-arboxyfluorescein (6-FAM) 5'-labeled reporter sequence-specific primer (2 min at 95 C, 20 s at 68 C and 10 min at 72 C) and these products were digested with 5U of HpaI (New England Biolabs) for 2h at 37 C. The fragments were purified using Qiaquick PCR columns (Qiagen), analyzed on an ABI 3130xL genetic analyzer (Applied Biosystems) with peak positions identified by using a set of X-rhodamine (ROX)-labeled MapMarker1000 molecular weight standards (BioVentures). The raw capillary electrophoresis data was processed using Attagraph software (Attagene).
For `Clc1nc(Cl)c(Cl)c(Cl)c1Cl`, the outcome was “inactive”. For `CC(C)CCCCCCCOC(=O)CCCCC(=O)OCCCCCCCC(C)C`, the outcome was “inactive”. With `CCCCC(CC)COC(=O)CCCCCCCCC(=O)OCC(CC)CCCC` (stereo not given) the outcome was “inactive”. With `CC(=O)c1ccc2c(c1)[C@H](NC(=O)c1ccc(F)cc1)[C@@H](O)C(C)(C)O2` the outcome was “inactive”. In the case of `CC1=CC(=O)CC(C)(C)C1`, the outcome is reported as “inactive”. `Cc1c(-c2cccnc2)c2ccccc2n1CCCCC(=O)O` was tested, and the outcome was “inactive”. For `CC(=O)OCCC(C)C`, the outcome was “inactive”. For `CCCCCCCCCCCCc1ccccc1`, the outcome was “inactive”. `COCCOc1cc2cc(C(=O)NC3CCN(C(C)C)CC3)n(CC(=O)Nc3ccc(Cl)cn3)c2cn1` was tested, and the AC50 was 26.2 µM (active). With `O=c1n(CC2CO2)c(=O)n(CC2CO2)c(=O)n1CC1CO1` (stereo not given) the outcome was “inactive”. With `CN(C)c1ccc(Cc2ccc(N(C)C)cc2)cc1` the outcome was “inactive”. For `COC(=O)c1c(Cl)c(Cl)c(C(=O)OC)c(Cl)c1Cl`, the outcome was “inactive”. With `O=C(NS(=O)(=O)/C=C/c1ccccc1)c1ccc(F)cc1Cl` the outcome was “inactive”. With `CC(C)CC(C)(O)C#CC(C)(O)CC(C)C` (stereo not given) the outcome was “inactive”. `CCN(C(=O)c1cc(C)cc(OC[C@H](C)Nc2ccncc2)c1)C(C)C` was tested, and the outcome was “inactive”. With `COC(=O)CC(=O)OC` the outcome was “inactive”. `O=C(O)c1cccc(N(Cc2cccnc2)c2ccc(OC(F)F)c(OC(F)F)c2)c1` was tested, and the outcome was “inactive”. In the case of `Nc1cccc(N)c1`, the outcome is reported as “inactive”. With `C1N2CN3CN1CN(C2)C3` the outcome was “inactive”. `CC(=O)OC[C@H]1O[C@@](COC(C)=O)(O[C@H]2O[C@H](COC(C)=O)[C@@H](OC(C)=O)[C@H](OC(C)=O)[C@H]2OC(C)=O)[C@@H](OC(C)=O)[C@@H]1OC(C)=O` was tested, and the outcome was “inactive”. With `CC(C)(O)c1coc(S(=O)(=O)NC(=O)Nc2c3c(cc4c2CCC4)CCC3)c1` the outcome was “inactive”. `CCCCCCCCO` was tested, and the outcome was “inactive”. In the case of `O=C(OC[C@H]1O[C@@H](OC(=O)c2cc(O)c(O)c(OC(=O)c3cc(O)c(O)c(O)c3)c2)[C@H](OC(=O)c2cc(O)c(O)c(OC(=O)c3cc(O)c(O)c(O)c3)c2)[C@@H](OC(=O)c2cc(O)c(O)c(OC(=O)c3cc(O)c(O)c(O)c3)c2)[C@@H]1OC(=O)c1cc(O)c(O)c(OC(=O)c2cc(O)c(O)c(O)c2)c1)c1cc(O)c(O)c(OC(=O)c2cc(O)c(O)c(O)c2)c1`, the AC50 is reported as 6.05 µM (active). `O=c1[nH]c2ccc(S(=O)CCN3CCC(Cc4ccc(F)cc4)CC3)cc2o1` (stereo not given) was tested, and the outcome was “inactive”. With `CCCC(=O)OCC` the AC50 was 0.171 µM (active). For `COCCOCCOCCOC`, the outcome was “inactive”. In the case of `COc1ccc2sc(C(=O)Nc3nnn[nH]3)c(OC(C)C)c2c1`, the AC50 is reported as 149 µM (active). In the case of `CCCCCCc1ccc(O)cc1O`, the AC50 is reported as 50.7 µM (active). In the case of `CCn1nc(Cc2ccccc2)cc1C1CCN(C[C@H]2C[C@H](N(C)[C@@H](C(=O)O)C(C)C)C[C@@H]2c2cccc(F)c2)CC1`, the AC50 is reported as 26.6 µM (active). With `CCCCCCCCCCCCCCCO` the outcome was “inactive”. With `CCOC(=O)CC(CC(=O)OCC)(OC(C)=O)C(=O)OCC` the outcome was “inactive”. With `O=C(O)c1cccc(Oc2ccccc2)c1` the outcome was “inactive”. For `CCOCCO`, the outcome was “inactive”. For `COc1ccc(/C=C/S(=O)(=O)NC(=O)c2ccc(C)cc2Cl)cc1`, the outcome was “inactive”. In the case of `CNS(=O)(=O)c1cc(C(=O)N2CCC(CCN3C4CCC3CC(n3c(C)nc5ccccc53)C4)(c3cccc(F)c3)CC2)c(Cl)cc1F` (stereo not given), the outcome is reported as “inactive”. With `CCC(C)(C)C(=O)O[C@H]1C[C@@H](C)C=C2C=C[C@H](C)[C@H](CC[C@@H]3C[C@@H](O)CC(=O)O3)[C@H]21` the outcome was “inactive”. In the case of `CCc1cc(SCc2sc(-c3ccc(C(F)(F)F)cc3)nc2CN2CCN(c3ccc(OC)cc3)CC2)ccc1OCC(=O)O`, the AC50 is reported as 15.3 µM (active). In the case of `CCOC(=O)COc1ccc2c(c1)CC(NCC(O)c1cccc(Cl)c1)CC2` (stereo not given), the AC50 is reported as 33 µM (active). `COc1ccc(-n2nc(C(F)F)cc2-c2ccc(S(C)=O)cc2)cc1` (stereo not given) was tested, and the outcome was “inactive”. `Cn1c(=O)c2c(ncn2C)n(C)c1=O` was tested, and the outcome was “inactive”.
